Inconclusive results are not listed. The source made the active and inactive calls. Calls come from the whole dose curve; as a rule, active = well fitted curve in the direction sought with a large enough effect; inconclusive = small, poorly fitted or top-dose-only effect, or another doubt; inactive = no such curve, though single readings can be large or run the other way.
What follows are molecules tested against Polyunsaturated fatty acid lipoxygenase ALOX15 (Homo sapiens) (UniProt P16050) (assay: Counterscreen qHTS for inhibitors of human arachidonate 12S-lipoxygenase (ALOX12): ALOX15 Assay). Settings: purified ALOX15 enzyme activity; series mostly up to 110 µM.
Sequence of Polyunsaturated fatty acid lipoxygenase ALOX15 (Homo sapiens) (P16050 whole entry, looked up): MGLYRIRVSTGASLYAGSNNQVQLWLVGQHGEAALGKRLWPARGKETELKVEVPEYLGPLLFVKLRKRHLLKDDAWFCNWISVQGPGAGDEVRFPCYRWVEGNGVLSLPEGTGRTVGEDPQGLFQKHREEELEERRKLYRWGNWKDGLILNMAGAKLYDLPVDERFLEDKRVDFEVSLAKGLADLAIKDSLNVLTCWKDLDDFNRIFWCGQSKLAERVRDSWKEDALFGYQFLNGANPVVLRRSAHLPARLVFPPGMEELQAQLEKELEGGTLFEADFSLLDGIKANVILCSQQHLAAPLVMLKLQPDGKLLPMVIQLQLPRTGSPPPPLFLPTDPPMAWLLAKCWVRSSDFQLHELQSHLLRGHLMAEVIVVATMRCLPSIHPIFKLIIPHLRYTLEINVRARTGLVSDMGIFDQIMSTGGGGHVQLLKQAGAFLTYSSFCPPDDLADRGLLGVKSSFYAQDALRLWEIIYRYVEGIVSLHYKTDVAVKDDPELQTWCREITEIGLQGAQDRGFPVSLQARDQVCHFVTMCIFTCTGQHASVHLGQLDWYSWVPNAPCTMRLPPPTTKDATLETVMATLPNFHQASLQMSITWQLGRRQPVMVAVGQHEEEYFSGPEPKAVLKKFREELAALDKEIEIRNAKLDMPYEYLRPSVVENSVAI
Outline: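 Purified human ALOX15 (15hLO-1) at 40 nM in 25 mM HEPES, 0.01% Triton X-100, pH 7.5, preincubated with compound 15 min at RT. Then 50 uM arachidonic acid for 30 min; hydroperoxide detected by Fe-xylenol orange as the 573/405 nm absorbance ratio.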
For `COCCNc1ncnc2c1CN(C1CCCNCC1)C(=O)CN2C` (stereo not drawn), the outcome was “inactive”.
With `O=[S+]([O-])(c1ccc(Br)cc1)c1nnn2c1nc(NCc1ccc(F)cc1)c1ccccc12` the outcome was “inactive”.
For `O=C1NCc2ccccc2CC12CCN(Cc1cc(F)ccc1F)C2` (stereo not drawn), the outcome was “inactive”.
`CC(C)C(=O)N1Cc2ccccc2CC2(CCCCN2CC2CCNC2)C1` (stereo not drawn) was tested, and the outcome was “inactive”.
With `COc1ccc(N(C)C2CN(C(=O)OC(C)(C)C)C2)cc1` the outcome was “inactive”.
In the case of `CCC(=O)N1Cc2ccccc2CC2(CCN(CCc3ccc(C)cc3)CC2)C1`, the outcome is reported as “inactive”.
`O=C(c1ccc(C(F)(F)F)cc1)N1CCCC2(CC(c3ccccc3)=NO2)C1` (stereo not drawn) was tested, and the outcome was “inactive”.
For `Cc1ccc(C(=O)N2CCC(N3Cc4ccccc4C3=O)CC2)cc1`, the outcome was “inactive”.
With `O=C1NC(=NC2CCCCC2)C2(CCN(Cc3ccc(F)cc3)C2)N1c1cccnc1` (stereo not drawn) the outcome was “inactive”.
For `CCCC(=O)N1Cc2ccccc2CC2(CCCN(CC3CCNC3)C2)C1` (stereo not drawn), the outcome was “inactive”.
With `Cn1nc(C2CCCN2)c2c(C(=O)NCc3cccs3)cc(C3CC3)nc21` (stereo not drawn) the outcome was “inactive”.
`CN1CC(=O)N(C2CCC2)Cc2c(NC3CCNCC3)ncnc21` was tested, and the outcome was “inactive”.
`Cc1ccc(-c2ccc(CN)cc2)cc1Cl` was tested, and the outcome was “inactive”.
`CN1CC(=O)N(C2CCCNC2)Cc2c(NC3CCCCC3)ncnc21` (stereo not drawn) was tested, and the outcome was “inactive”.
With `COc1cccc(N2C(=O)NC(=NC3CCCCC3)C23CCN(CC2CC2)CC3)c1` the outcome was “inactive”.
For `O=C(O)CCCC(=O)N1Cc2ccccc2CC2(CCCN(Cc3ccccn3)C2)C1` (stereo not drawn), the outcome was “inactive”.
With `NCc1ccc(-c2cccc(C(F)(F)F)c2)cc1` the outcome was “inactive”.
For `O=C(NCC(F)(F)F)c1cc(C2CC2)nc2c1c(C1CCCN1)nn2-c1ccccc1` (stereo not drawn), the outcome was “inactive”.
With `Cc1noc(C)c1S(=O)(=O)N1CCC(N2CCOC2=O)CC1` the outcome was “inactive”.
`CCc1ccc(CN2CCC3(CC2)Cc2ccccc2CNC3=O)s1` was tested, and the outcome was “inactive”.
With `O=C(NC1CC1)c1cc(-c2ccccc2C(F)(F)F)nc2onc(C3CCNC3)c12` (stereo not drawn) the outcome was “inactive”.
With `O=C(O)C1=NOC2CN(Cc3c(F)cccc3Cl)CC12` (stereo not drawn) the outcome was “inactive”.
In the case of `Fc1ccc(CN2CCC3(CC(c4cccc(C(F)(F)F)c4)=NO3)C2)cc1` (stereo not drawn), the outcome is reported as “inactive”.
For `CCC(=O)N1Cc2ccccc2CC2(CCCCN2CC2CCOCC2)C1` (stereo not drawn), the outcome was “inactive”.
`O=C(c1ccncc1)N1CCC(c2nnc3n2CCNC3)CC1` was tested, and the outcome was “inactive”.
`Cn1nc(C2CCCNC2)c2c(C(=O)NCC(F)(F)F)cc(C3CC3)nc21` (stereo not drawn) was tested, and the outcome was “inactive”.
For `Cc1cc(C(=O)NC2CCCC2)c2c(C3CCNC3)noc2n1` (stereo not drawn), the outcome was “inactive”.
For `CNCc1ccc(F)cc1`, the outcome was “inactive”.
For `COc1ccc(C(=O)N2CCc3nc(C4CC4)nc(-c4ccc(OC)cc4)c3C2)cc1`, the outcome was “inactive”.
With `CCOc1cccc(CN2CCCC23Cc2ccccc2CNC3=O)c1` (stereo not drawn) the outcome was “inactive”.
With `CN1CC(=O)N(C2CCNCC2)Cc2c1ncnc2N1CCc2ccccc2C1` the outcome was “inactive”.
For `CN1CC(=O)N(C2CNC2)Cc2c(NCC3CC3)ncnc21`, the outcome was “inactive”.
For `CC(=O)Nc1ccc(C(=O)N2C3CCC2CN(C(C)C)C3)cc1`, the outcome was “inactive”.
For `NC(C(=O)N1CCC2(CC1)CN(C(=O)Cc1cccc(Cl)c1)CCO2)c1ccccc1` (stereo not drawn), the outcome was “inactive”.
In the case of `CC(C)NCCN1CCCC1`, the outcome is reported as “inactive”.
For `CN1CCC(C(=O)N2CCCC3(Cc4ccccc4CN3C(=O)c3ccccc3)C2)CC1` (stereo not drawn), the outcome was “inactive”.
`COc1ccc(-c2nc(C3CC3)nc3c2CN(C(=O)c2ccccc2OC)CC3)cc1` was tested, and the outcome was “inactive”.
In the case of `Cn1nc(C2CCNC2)c2c(C(=O)NCc3ccncc3)cc(C3CC3)nc21` (stereo not drawn), the outcome is reported as “inactive”.

Reference: PubChem BioAssay AID1671192 (National Center for Advancing Translational Sciences (NCATS), 2021)
